# A number with no mark means an inactive call. Unless noted, the call rests on the fitted dose curve; in most records, active means well fitted cell-killing curve with a large enough effect in the repeat runs; inconclusive means weak or mixed curves, or effect the other way; inactive means flat fitted curve, though single readings scatter. Results filed as inconclusive are left out.
# System: not listed separately
# Test: qHTS assay to identify small molecule agonists of the estrogen receptor beta (ER-beta) signaling pathway - cell viability counter screen (AID 1259380); further: nearly all actives have a fitted effect of over 30% in size
# Settings: ER-beta-bla HEK293T viability, CellTiter-Glo luminescence, 16 h; series mostly up to 92.4 µM; activity change, negative = cytotoxicity: at the top concentration
# How it was run: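 In this qHTS counter screen, HEK293T cells carrying an ER-beta/UAS beta-lactamase reporter, grown in 2% charcoal-stripped FBS, received compound for 16 hr; ATP-based CellTiter-Glo luminescence was then read after 30 min at room temperature.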
# On the % scale 0 is the no-effect control and ±100 the full control effect.
row,SMILES,"activity change, negative = cytotoxicity"
1,CC1(C)OC[C@@H](COC(=O)CCc2ccc(OC[C@@H](O)CNCCNC(=O)N3CCOCC3)cc2)O1,-1.35% [at 42.5 µM]
2,CCC(C(=O)NC(=O)NC(C)=O)c1ccccc1 (stereo not given),6.28% [at 42.5 µM]
3,CC(C)(N)C#N,0.177%
4,CN1C(C)(C)CC(O)CC1(C)C,0.43%
5,O=C(c1ccccc1)C1(O)CCCCC1,4.06%
6,[O-][n+]1cccc(CO)c1,1.83% [at 42.5 µM]
7,CC(C)CC(C)(N)C#N (stereo not given),4.37%
8,CC(COc1ccccc1)NN (stereo not given),0.325% [at 42.5 µM]
9,C=CC(=O)OCCCl,-8.43%
10,NS(=O)(=O)Cc1noc2ccccc12,0.592% [at 42.5 µM]
11,CCNS(=O)(=O)c1ccc(C)cc1,3.28%
12,OCCCCCO,5.78%
13,O=C(CO)[C@@H](O)[C@H](O)[C@H](O)CO,1.97%
14,C=CC(C)(CCC=C(C)C)OC(=O)CC (stereo not given),5.27%
15,CN(C)[C@@H]1C(=O)C(C(=O)NCN2CCCC2)=C(O)[C@@]2(O)C(=O)C3=C(O)c4c(O)cccc4[C@@](C)(O)C3C[C@@H]12 (stereo not given in full),-4.86% [at 42.5 µM]
16,Clc1cc(Cl)cc(Cl)c1,-2.37%
17,O=C1CCCCCCCCCCCCCCO1,-11.7%
18,CCCO[Si](OCCC)(OCCC)OCCC,13%
19,O=Cc1cccc(Br)c1,-9.64%
20,C[N+](C)(CCOc1ccccc1)Cc1cccs1,-2.01% [at 42.5 µM]
21,CN1CCC(=C2c3ccccc3CCc3cccnc32)CC1,-0.0471% [at 42.5 µM]
22,CCCCc1ccc2c(n1)[C@@H](c1ccc(OC)cc1C[C@H](C)C(=O)O)[C@H](C(=O)O)[C@H]2c1ccc2c(c1)OCO2,1.09%
23,CC(C)c1ccc2ncccc2c1,-1.62%
24,c1ccc(Cc2ccccc2)cc1,0.859%
25,C=C(C)C(=O)OCC1CCCO1 (stereo not given),6.75%
26,CN(C)CCCN(C)CCCN(C)C,-0.272%
27,CC1(C)[C@@H]2CC[C@@]1(C)[C@H](O)C2,8.09%
28,CCN[C@H]1C[C@H](C)S(=O)(=O)c2sc(S(N)(=O)=O)cc21,2.03% [at 42.5 µM]
29,O=CN(CCO)CCO,0.654%

# Molecular target: Androgen receptor (Homo sapiens) (UniProt P10275)
# Test: qHTS assay to identify small molecule agonists of the androgen receptor (AR) signaling pathway in the presence of an antagonist (AID 1259381; calls by dose curve; further: nearly all actives have a fitted effect of over 15% in size)
# Settings: MDA-kb2 MMTV-luciferase, AR agonist + nilutamide, 16 h; series mostly up to 42.5 µM; activation: at the top concentration
# How it was run: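 AR antagonist background: nilutamide 3.0uM final. Cell line: MDA-kb2, MMTV-driven luciferase, responsive to both AR and GR. Exposure 16hr, 37C, no CO2; ONE-Glo luminescence.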
# Sequence of Androgen receptor (Homo sapiens) (P10275 whole entry, looked up): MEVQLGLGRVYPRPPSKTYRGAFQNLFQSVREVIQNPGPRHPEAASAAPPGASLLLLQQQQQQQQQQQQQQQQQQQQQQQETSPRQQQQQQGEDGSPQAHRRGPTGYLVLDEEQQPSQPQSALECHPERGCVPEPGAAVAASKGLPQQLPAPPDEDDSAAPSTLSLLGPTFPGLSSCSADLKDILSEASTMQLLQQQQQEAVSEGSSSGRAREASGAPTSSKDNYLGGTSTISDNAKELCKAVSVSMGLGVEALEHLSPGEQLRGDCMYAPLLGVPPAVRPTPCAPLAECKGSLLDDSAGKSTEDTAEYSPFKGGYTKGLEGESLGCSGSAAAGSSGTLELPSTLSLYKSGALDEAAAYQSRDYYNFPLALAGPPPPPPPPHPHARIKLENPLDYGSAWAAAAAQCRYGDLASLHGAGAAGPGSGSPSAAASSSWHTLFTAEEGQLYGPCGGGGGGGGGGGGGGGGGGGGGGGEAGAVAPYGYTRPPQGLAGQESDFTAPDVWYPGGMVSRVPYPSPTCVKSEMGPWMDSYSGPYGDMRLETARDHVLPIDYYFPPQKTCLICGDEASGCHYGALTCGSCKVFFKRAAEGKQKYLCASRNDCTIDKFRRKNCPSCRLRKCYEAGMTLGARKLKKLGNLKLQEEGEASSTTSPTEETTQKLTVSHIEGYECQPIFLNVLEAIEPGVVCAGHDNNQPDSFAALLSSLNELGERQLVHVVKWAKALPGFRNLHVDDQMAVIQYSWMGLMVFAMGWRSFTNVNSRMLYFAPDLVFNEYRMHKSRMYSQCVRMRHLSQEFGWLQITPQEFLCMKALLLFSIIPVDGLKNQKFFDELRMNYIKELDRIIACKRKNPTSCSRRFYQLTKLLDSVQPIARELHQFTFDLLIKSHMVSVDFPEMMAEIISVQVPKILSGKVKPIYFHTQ
row,SMILES,activation
1,CC1(C)OC[C@@H](COC(=O)CCc2ccc(OC[C@@H](O)CNCCNC(=O)N3CCOCC3)cc2)O1,1.59%
2,O=C(O)CCSCCC(=O)O,0.194% [at 92.4 µM]
3,NS(=O)(=O)Cc1noc2ccccc12,-0.0281%
4,C[N+](C)(CCOc1ccccc1)Cc1cccs1,-0.671%
5,O=S(=O)(O)c1cc(O)c(O)c(S(=O)(=O)O)c1,0.149% [at 92.4 µM]
6,O=[N+]([O-])c1cncn1CCN1CCOCC1,-0.052%
